TRPV1 ag – HTS Assay for Compounds that Act as Agonists of the Vanilloid Receptor 1; activation, % at 8.33 µM; TRPV1-expressing cells, Fluo-8 calcium influx, agonist mode; 320,000 compounds, 0.19% hits; in the data active means activation above about 80%; inconclusive means between about 30% and that limit
Target sequence (Q8NER1 whole entry, looked up): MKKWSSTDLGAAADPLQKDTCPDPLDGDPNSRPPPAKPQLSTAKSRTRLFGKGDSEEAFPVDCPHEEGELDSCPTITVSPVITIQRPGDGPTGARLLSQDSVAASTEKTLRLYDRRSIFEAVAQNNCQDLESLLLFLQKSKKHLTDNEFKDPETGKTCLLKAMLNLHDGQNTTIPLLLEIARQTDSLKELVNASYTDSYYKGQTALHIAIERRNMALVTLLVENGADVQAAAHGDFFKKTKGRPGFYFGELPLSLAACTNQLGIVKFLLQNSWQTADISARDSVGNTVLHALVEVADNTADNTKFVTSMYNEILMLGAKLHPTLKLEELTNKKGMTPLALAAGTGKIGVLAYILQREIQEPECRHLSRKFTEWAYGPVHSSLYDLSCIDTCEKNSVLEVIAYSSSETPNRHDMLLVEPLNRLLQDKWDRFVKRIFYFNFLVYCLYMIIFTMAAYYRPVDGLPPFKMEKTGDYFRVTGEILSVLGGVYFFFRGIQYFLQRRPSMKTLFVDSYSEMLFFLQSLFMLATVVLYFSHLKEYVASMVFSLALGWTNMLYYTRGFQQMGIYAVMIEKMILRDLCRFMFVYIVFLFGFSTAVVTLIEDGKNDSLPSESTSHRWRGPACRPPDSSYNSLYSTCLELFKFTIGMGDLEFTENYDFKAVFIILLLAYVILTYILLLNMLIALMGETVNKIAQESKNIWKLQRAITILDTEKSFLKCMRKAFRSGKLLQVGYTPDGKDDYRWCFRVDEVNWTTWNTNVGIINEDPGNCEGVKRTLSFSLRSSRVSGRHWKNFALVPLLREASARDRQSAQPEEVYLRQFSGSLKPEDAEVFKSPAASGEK
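Fluo-8 calcium influx in TRPV1-expressing cells, kinetic read (ex 480/em 520 nm). Compound added and read 3 min for agonist activity, followed by capsaicin at EC20 final and 2 min further read for enhancement.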
D1 agonist – Allosteric Agonists of the Human D1 Dopamine Receptor: qHTS. HEK293 T-REx D1 cells, calcium flux, agonist mode. activation, % at 2 µM. 360,000 compounds, 1% hits; in the data active means activation above about 30%
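Inducible HEK293 T-REx D1 cells, force-coupled to calcium signalling, were plated at 4000 cells/well with tetracycline and held overnight at 30 C. After no-wash calcium dye loading, compound-evoked calcium rise over 180 s flagged agonists.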
D1 antag – Antagonist of Human D 1 Dopamine Receptor: qHTS. D(1A) dopamine receptor (Homo sapiens), P21728. HEK293 TREx D1 cells, calcium flux, dopamine EC80; hits give low values. activity change, negative = inhibition, % at 10 µM. 360,000 compounds, 3.2% hits. AID 504652, 2011; in the data active means activity change below about -30%
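Allosteric or orthosteric antagonism assessed as attenuation of the calcium response to EC80 dopamine, added 180 s after compound, in induced HEK293 Trex D1 cells loaded with no-wash calcium dye.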
TRPV1 potentiator – HTS Assay for Compounds that Act as Potentiators of the Vanilloid Receptor 1; Transient receptor potential cation channel subfamily V member 1 (Homo sapiens), Q8NER1; TRPV1-expressing cells, Fluo-8 calcium influx, capsaicin EC20 potentiation; potentiation, % at 8.33 µM; 320,000 compounds, 0.02% hits; AID 540277, 2011; in the data active means potentiation above about 80%; inconclusive means between about 30% and that limit
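TRPV1-expressing cells were cultured overnight at 35.5C and loaded with Fluo-8 calcium dye for 40 to 90 min at room temperature. After a 10 s baseline, compound was added and calcium influx was read kinetically for 3 min (ex 480/em 520 nm).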
D1 PAM – Potentiators of Human D1 Dopamine Receptor: qHTS | D(1A) dopamine receptor (Homo sapiens), P21728 | HEK293 TREx D1 cells, calcium flux, dopamine EC20 potentiation | 360,000 compounds, 0.036% hits | potentiation, % at 10 µM; in the data active means potentiation above about 30%
Of the large screens only hits and unclear results are named; the others gave an inactive call; ! = repeats disagree. Compounds with a hit are over-represented: about 4.2% of the library has one in this group of screens.

CCN(CC)S(=O)(=O)c1ccc(NC(=O)c2c(C)oc3ncnc(N4CCOCC4)c23)cc1	none (no result: TRPV1 ag, TRPV1 potentiator)
COc1ccc(NC(=O)CN(C)S(=O)(=O)c2ccc3c(c2)CCCN3C(C)=O)cc1Cl	none (no result: TRPV1 ag, TRPV1 potentiator)
Cc1ccc(NC(=O)c2sc3nc(-c4cccs4)ccc3c2N)cc1F	none (no result: TRPV1 ag, TRPV1 potentiator)
O=C(CCNS(=O)(=O)c1ccc2c(c1)CCN2C(=O)C1CC1)N1CCN(c2ccc(F)cc2)CC1	D1 antag -37.0 (no result: TRPV1 ag, TRPV1 potentiator)
CCOC(=O)C1(Cc2ccc(OC)cc2)CCN(S(C)(=O)=O)CC1	none
CCCCCn1nc(C(=O)N2CCc3ccccc32)c2ccccc2c1=O	D1 antag -51
Cc1ccc(S(=O)(=O)NCCSCc2ccccc2)cc1	D1 antag -30
Nc1[nH]n2c(=O)c3c(nc2c1N=Nc1ccc(Cl)cc1)CCCC3	D1 antag -50
COc1ccc(-c2noc(-c3ccc(NCc4ccco4)c([N+](=O)[O-])c3)n2)cc1	D1 antag -31.5 (no result: TRPV1 ag, TRPV1 potentiator)
O=C(NCCc1cccs1)C1CC(c2cccc(F)c2)=NO1 (stereo unspecified)	D1 agonist 40
Cc1ccc(C)c(Cn2nnc(C(=O)Nc3ccc4c(c3)OCCO4)c2N)c1	D1 agonist 50.0
O=C(COC(=O)c1cc(Br)ccc1Cl)NC1CC1	none
Cc1ccc(NC(=O)c2ccsc2)cc1NS(C)(=O)=O	none
Clc1cccc(CNc2nnnn2-c2ccccc2)c1	D1 agonist 37.4, D1 antag -46.5
COc1ccc(NC(=O)Cn2c(SCc3ccc(F)cc3)nc3cccnc32)c(OC)c1	none (no result: TRPV1 ag, TRPV1 potentiator)
O=C(Cn1c(SCc2ccc(F)cc2)nc2cccnc21)Nc1ccccc1F	none (no result: TRPV1 ag, TRPV1 potentiator)
CC(=O)N1CCCc2cc(S(=O)(=O)N3CCC(C(=O)Nc4cccc(Cl)c4C)CC3)ccc21	none (no result: TRPV1 ag, TRPV1 potentiator)
COc1ccc(-c2csc(NC(=O)c3ccccc3F)n2)cc1	none
CCC(C)NC(=O)c1sc2nc(C)c(C(=O)Nc3ccc(C)cc3C)c(-c3ccccc3Cl)c2c1N (stereo unspecified)	none (no result: TRPV1 ag, TRPV1 potentiator)
Cc1ccc(OC(C)C(=O)Nc2ccncc2)cc1C (stereo unspecified)	TRPV1 ag inconclusive, D1 antag -32.2
O=C(Nc1nc(-c2ccccc2Cl)cs1)c1cccnc1	D1 antag -41
O=C1NC(=Nc2ccccc2Cl)S/C1=C\c1cc([N+](=O)[O-])ccc1O	D1 agonist 76
O=C1CCCc2ccccc2N1Cc1ccc(Cl)cc1Cl	D1 agonist 34.5
CCCCN(CC)CCCNC(=O)c1c(C)oc2ncnc(N3CCOCC3)c12	none (no result: TRPV1 ag, TRPV1 potentiator)
CN(C)C(=C(C#N)C#N)N1CCN(c2ccc(Cl)cc2)CC1	none
COc1ccc(Cn2c(C(=O)O)c(CNC3CCCCC3)c3ccc(C)cc32)cc1	none (no result: TRPV1 ag, TRPV1 potentiator)
O=C(O)C(c1ccccc1)N1C(=O)/C(=C\c2ccc(-c3ccc(Br)cc3)o2)SC1=S (stereo unspecified)	D1 agonist 66
Cc1ccc(NC(=S)NC2CCN(Cc3ccccc3)CC2)cc1C	D1 antag -82
Cc1ccc(OCC(=O)Nc2sc3c(c2C(N)=O)CCCC3)c(C(C)(C)C)c1	D1 antag -38.8 (no result: TRPV1 ag, TRPV1 potentiator)
COc1ccc(C(CCNCc2ccc(OC(C)C)cc2)C(C)C)cc1 (stereo unspecified)	D1 agonist 31
Cc1cc(C)c(-n2nnnc2SCC(=O)c2cc3ccccc3o2)c(C)c1	TRPV1 potentiator inconclusive
Cc1cccc(C(=O)NNC(=S)NC(=O)c2cccs2)c1	D1 agonist 76
Cc1cc(NC(=O)Cc2c(F)cccc2Cl)no1	D1 antag -30
CCn1ncc(C2=NOC(C(=O)NCc3ccccc3)C2)c1C (stereo unspecified)	none
Cc1c(CC(=O)N2CCCCC2)c(=O)oc2cc3occ(C(C)(C)C)c3cc12	none (no result: TRPV1 ag, TRPV1 potentiator)
